Experimental data from PubChem BioAssay (NCATS).
Results filed as inconclusive are left out. Activity calls are given as the source filed them. Unless noted, calls follow the shape of the dose curve; as a rule, active = well fitted curve in the direction sought with a large enough effect; inconclusive = small, poorly fitted or top-dose-only effect, or another doubt; inactive = no such curve, though single readings can be large; an effect the other way counts as inactive or inconclusive.

What was measured:
Es-2 = assay: Primary qHTS to identify gynecologic anti-cancer compounds using libraries of approved drugs and bioactive compounds (AID 1345084); details: Gynecologic cancer cell panel viability, ATPlite luminescence, 48 h; series mostly up to 57.5 µM; also: nearly all actives have a fitted effect of over 55% in size; also: potency is read from the fitted curve at half-maximal effect
Summary of the method: (§1)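 Measured: luminescence after ATPlite addition (15 min, RT). Exposure: 48 h, 37 C, 5% CO2.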

HeLa = assay: as above; details: Gynecologic cancer cell panel viability, ATPlite luminescence, 48 h; series mostly up to 57.5 µM
Summary of the method: as §1

Hek293T = assay: as above; details: Gynecologic cancer cell panel viability, ATPlite luminescence, 48 h, control line for the selectivity index; series mostly up to 57.5 µM
Summary of the method: as §1

JEG-3 = assay: as above; details: Gynecologic cancer cell panel viability, ATPlite luminescence, 48 h; series mostly up to 57.5 µM
Summary of the method: as §1

OV90 = assay: as above; details: Gynecologic cancer cell panel viability, ATPlite luminescence, 48 h; series mostly up to 57.5 µM
Summary of the method: as §1

PA-1 = assay: as above; details: Gynecologic cancer cell panel viability, ATPlite luminescence, 48 h; series mostly up to 57.5 µM
Summary of the method: as §1

SKOV3 = assay: as above; details: Gynecologic cancer cell panel viability, ATPlite luminescence, 48 h; series mostly up to 57.5 µM
Summary of the method: as §1

Tov-21-G = assay: as above; details: Gynecologic cancer cell panel viability, ATPlite luminescence, 48 h; series mostly up to 57.5 µM
Summary of the method: as §1

Tov112D = assay: as above; details: Gynecologic cancer cell panel viability, ATPlite luminescence, 48 h; series mostly up to 57.5 µM
Summary of the method: as §1

[1] = Drug repurposing screens with cells derived from glioblastoma tumor samples (AID 1345199); details: GBM patient neurospheres viability, ATP luminescence, 48 h; also: nearly all actives have a fitted effect of over 40% in size; also: potency is read from the fitted curve at half-maximal effect; as to activity, negative = cell killing: % is scaled to controls: 0 for no effect and ±100 for the full control effect
Summary of the method: (§2)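 Four patient lines of CD133+ GBM neurospheres were screened at several concentrations; hits were retested in those lines plus three slower-growing GBM lines, using 48-hour treatment and ATP-based viability.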

astro = assay: as above; details: viability, ATP luminescence, 48 h; series mostly up to 45.9 µM
Summary of the method: as §2

[2] = qHTS assay to identify inhibitors of the type 1 interferon - major histocompatibility complex class I in skeletal muscle: Counter screen cell viability and HiBit confirmation (AID 1347412); details: iHSKM muscle cells + IFN-b, HiBiT or CellTiter-Glo, 24 h; Viability; at 45.9 µM (top of the series); also: % is scaled to controls: 0 for no effect and ±100 for the full control effect; nearly all actives have a fitted effect of over 60% in size
Summary of the method: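 CRISPR HLA-B*08:01-HiBit immortalized human myoblasts (C25cl48) stimulated with 4 ng/ml IFN-beta and compounds (12-point 1:3, top 46 uM final) for 24 h at 37 C. Duplicate plates read by HiBit lytic luminescence or CellTiter Glo ATP.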

[3] = target: Nuclear receptor subfamily 1 group I member 2 (Rattus norvegicus) (UniProt Q9R1A7); assay: qHTS assay for small molecule activators of the rat pregnane X receptor (rPXR) signaling pathway (AID 651751; call rule not given here; also: 0% is about no effect); details: rPXR reporter cells, luciferase (One-Glo), 24 h
Nuclear receptor subfamily 1 group I member 2 (Rattus norvegicus), sequence (Q9R1A7 whole entry, looked up): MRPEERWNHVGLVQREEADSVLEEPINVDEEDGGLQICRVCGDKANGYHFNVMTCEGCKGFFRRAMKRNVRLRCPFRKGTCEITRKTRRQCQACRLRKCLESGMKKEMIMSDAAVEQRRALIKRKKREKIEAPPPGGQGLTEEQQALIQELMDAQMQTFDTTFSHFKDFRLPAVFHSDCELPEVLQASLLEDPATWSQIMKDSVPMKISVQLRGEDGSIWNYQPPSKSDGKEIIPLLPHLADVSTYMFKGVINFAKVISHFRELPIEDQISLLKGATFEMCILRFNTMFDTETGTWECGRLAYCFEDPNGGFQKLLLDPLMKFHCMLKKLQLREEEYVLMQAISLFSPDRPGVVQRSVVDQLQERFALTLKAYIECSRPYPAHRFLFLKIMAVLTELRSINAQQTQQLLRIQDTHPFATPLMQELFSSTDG

[4] = at 45.9 µM (top of the series), tumour line B
[5] = at 45.9 µM (top of the series), tumour line D
[6] = at 46 µM (top of the series), tumour line A
[7] = at 46.1 µM (top of the series), tumour line C

CN(C)C(=O)Oc1cccc([N+](C)(C)C)c1
inactive: Potency (Es-2) | Potency (HeLa) | Potency (Hek293T) | Potency (JEG-3) | Potency (OV90) | Potency (PA-1) | Potency (SKOV3) | Potency (Tov-21-G) | Potency (Tov112D) | activity, negative = cell killing [1, 4] -0.104% | activity, negative = cell killing [1, 5] 10.8% | activity, negative = cell killing [1, 6] -24.8% | activity, negative = cell killing [1, 7] -4.3% | Potency (astro)

C[C@@H](O)[C@H]1C(=O)N2C(C(=O)O)=C(SCCN=CN)C[C@H]12
inactive: Potency (Es-2) | Potency (HeLa) | Potency (Hek293T) | Potency (JEG-3) | Potency (OV90) | Potency (PA-1) | Potency (SKOV3) | Potency (Tov-21-G) | Potency (Tov112D) | activity, negative = cell killing ([1]; at 20 µM (top of the series), tumour line C) -11.4% | activity, negative = cell killing ([1]; at 21.2 µM (top of the series), tumour line B) -16.2% | activity, negative = cell killing ([1]; at 21.2 µM (top of the series), tumour line D) -8.7% | activity, negative = cell killing ([1]; at 21.3 µM (top of the series), tumour line A) -14.5% | Potency (astro)

CN(C)CCN(Cc1cccs1)c1ccccn1
active: Potency ([1]; tumour line A) 8.91 µM
inactive: Potency (Es-2) | Potency (HeLa) | Potency (Hek293T) | Potency (JEG-3) | Potency (OV90) | Potency (PA-1) | Potency (SKOV3) | Potency (Tov-21-G) | Potency (Tov112D) | activity, negative = cell killing [1, 4] -18%

C#CCN(C)CCCOc1ccc(Cl)cc1Cl
inactive: Potency (Es-2) | Potency (HeLa) | Potency (Hek293T) | Potency (JEG-3) | Potency (OV90) | Potency (PA-1) | Potency (SKOV3) | Potency (Tov-21-G) | Potency (Tov112D) | activity, negative = cell killing [1, 4] -0.374% | activity, negative = cell killing [1, 5] -15.7% | activity, negative = cell killing [1, 6] -39.4% | activity, negative = cell killing [1, 7] -14.2% | Potency (astro)

CSc1ccc(C(=O)c2[nH]c(=O)[nH]c2C)cc1
active: Potency (HeLa) 2 µM
inactive: Potency (Es-2) | Potency (Hek293T) | Potency (JEG-3) | Potency (OV90) | Potency (PA-1) | Potency (SKOV3) | Potency (Tov-21-G) | Potency (Tov112D) | activity, negative = cell killing [1, 4] -10.8% | activity, negative = cell killing [1, 5] -20.6% | activity, negative = cell killing [1, 7] -21.1%

C[C@]12C=CC(=O)C=C1CC[C@H]1[C@@H]3C[C@@H](O)[C@](O)(C(=O)CO)[C@@]3(C)C[C@H](O)[C@@]12F
inactive: Potency (Es-2) | Potency (HeLa) | Potency (Hek293T) | Potency (JEG-3) | Potency (OV90) | Potency (PA-1) | Potency (SKOV3) | Potency (Tov-21-G) | Potency (Tov112D) | activity, negative = cell killing [1, 4] -11.4% | activity, negative = cell killing [1, 5] -6.95% | activity, negative = cell killing [1, 6] -27.1% | activity, negative = cell killing [1, 7] 7.27% | Potency (astro) | activity change, negative = inhibition [2] 8.47% | max response [3] 3.64%

CN(C)C(=O)Oc1ccc[n+](C)c1
inactive: Potency (Es-2) | Potency (HeLa) | Potency (Hek293T) | Potency (JEG-3) | Potency (OV90) | Potency (PA-1) | Potency (SKOV3) | Potency (Tov-21-G) | Potency (Tov112D) | activity, negative = cell killing [1, 4] 5.33% | activity, negative = cell killing [1, 5] -8.24% | activity, negative = cell killing [1, 6] -28.3% | activity, negative = cell killing [1, 7] -15.6% | Potency (astro)
